# PD-1 reverse act = reversal of PD-1 mediated T-cell inhibition; activation, % (test concentration not listed); 29,000 tested, under 10 active; AID 2316; primary human CD4 T cells, PD-L1 beads, CellTiter-Glo 96 h; call rule not given here;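 also: 0% = median vehicle wells and 100% = positive control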
# U2OS ROS induce = raises reactive oxygen species in U2OS cancer cells. AID 624156. U2OS ROS induction, H2DCF-DA fluorescence. ROS induction (% of piperlongumine), % at 10 µM. 2% of 46,000 active; in the data active = ROS induction above about 79%, passing the limit was not always enough; inconclusive = no clear call, values can overlap the other calls;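 also: 0% = DMSO vehicle median and 100% = reference compound median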
# NOMO-1 viab = STK33 inhibitor candidate reducing NOMO-1 cell viability. NOMO-1 AML viability, CellTiter-Glo luminescence, 72 h. 7.5% of 37,000 active. inhibition, % (concentration not given with the values). AID 2330; in the data active = inhibition above about 80%; inconclusive = no clear call, values can overlap the other calls
# Starred values were filed as active, the others as inactive; ? = inconclusive; / = no result given; ! = not active in a repeat. This excerpt belongs to a sample that is enriched for hits.
SMILES,PD-1 reverse act,U2OS ROS induce,NOMO-1 viab
COc1ccccc1NC(=O)Cn1cnc2c(cnn2C(C)(C)C)c1=O,/,-2.0,/
O=C(O)c1nccnc1C(=O)NC1CCN(Cc2c(F)cccc2Cl)CC1,/,-3.3,/
Cc1ccc2nc(-c3cccc(NC(=O)C4CCCCC4)c3)oc2c1,/,13.2,/
Cc1ccc(-c2cc(C(F)F)n3ncc(C(=O)NCCCN4CCOCC4)c3n2)cc1,-6.1,137.1*,4.9
C[C@H]1CN([C@@H](C)CO)C(=O)c2cc(NC(=O)Nc3ccc(C(F)(F)F)cc3)ccc2O[C@H]1CN(C)Cc1ccc(Cl)c(Cl)c1,0.3,0.6,106.9*
CC1=CC(C)C2(COC(=O)NC3CCCCC3)COC3(CCCC3)C1C2C (centres undefined),0.6,15.2,113.2*
Clc1ccc(CO/N=C(\Cn2ccnc2)c2ccc(Cl)cc2Cl)c(Cl)c1,/,35.2,110.1*
Cc1ccc(-c2ccc(=O)n(CC(=O)NC3CCCC3)n2)cc1,/,8.4,/
O=C(NCCOc1ccccc1)c1ccc(=O)[nH]c1,/,-7.6,/
CC(=O)Oc1ccc2cc(-c3nc(-c4ccccc4)c(C)s3)c(=O)oc2c1,/,12.4,/
C=CCn1c(=O)c2c(C)c(C)sc2n2c(Nc3ccc(C(=O)OCC)cc3)nnc12,-0.1,194.4*,29.5
COC(=O)c1ccc(CSc2nncn2N)o1,/,-9.2,/
O=C(O)CSc1c[nH]c2ccccc12,/,/,26.5
O=C(NCC[C@@H](CNC(=O)c1cccc(O)c1O)NC(=O)c1cccc(O)c1O)c1cccc(O)c1O,-4.5,-7.2,120.4*
Cc1noc(C)c1NC(=O)Nc1cccc2c1O[C@@H](CN(C)S(C)(=O)=O)[C@H](C)CN([C@H](C)CO)C2=O,1.4,100.3*,17.9
CSc1ccccc1Sc1cc(C(=O)NCc2ccco2)c2ccccc2n1,/,-4.9,/
COc1ccc(S(=O)(=O)Nc2ccc3c(c2)C(=O)N([C@H](C)CO)C[C@H](C)[C@H](CN(C)Cc2ccc(C(=O)Nc4ccccc4N)cc2)OCCCC[C@@H](C)O3)cc1,-1.3,53.1,125.8*
COc1ccc([Si](C)(C)[C@H]2[C@H](CCO)O[C@@]3(C(=O)N(Cc4ccc(N5CCOC5=O)cc4)c4ccccc43)[C@@H]2C)cc1,/,129.7*,/
C[C@@H]1CN([C@@H](C)CO)C(=O)Cc2cc(NC(=O)Nc3ccc(C(F)(F)F)cc3)ccc2O[C@@H]1CN(C)S(=O)(=O)c1ccc(Cl)cc1,-7.4,5.4,103.9*
C[C@@H]1CN([C@@H](C)CO)C(=O)c2cccc(NC(=O)CCCCCC(=O)Nc3ccccc3N)c2O[C@@H]1CN(C)Cc1ccccc1,2.2,2.8,87.7*
CC(=O)N1c2ccccc2C(C)(c2ccccc2)CC1(C)C (centres undefined),-1.4,26.9,?
COC(=O)c1cn(CC(N)=O)c2ccccc12,1.2,-7.9,-17.6
O=c1cc(N2CCOCC2)oc2c(-c3ccccc3)cccc12,-15.8,84.6*,124.8*
O=C(CSc1nnc(-c2ccncc2)n1-c1ccccc1)c1ccc(Br)cc1,-0.7,-4.8,3.6
CC1CCN(S(=O)(=O)Cc2ccccc2)CC1,/,-9.9,/
SMILES,PD-1 reverse act,U2OS ROS induce,NOMO-1 viab
Oc1ccc(-c2nc3cc4ccccc4cc3nc2-c2ccccc2)cc1,/,46.4,/
Cc1ccc(S(=O)(=O)N(C)C[C@@H]2Oc3ccc(NC(=O)Nc4ccc(F)cc4)cc3C(=O)N([C@@H](C)CO)C[C@H]2C)cc1,-0.7,6.5,32.7
Cc1ccc(-c2csc(COC(=O)C(C)(C)C)n2)cc1,/,-13.2,/
CCc1cccc(C(C)C)c1NC(=O)Nc1ccccc1,0.2,-8.5,36.6
CCOC(=O)C1CCN(c2cc(C(F)(F)F)nc3ccc(C)cc23)CC1,/,69.7,/
O=C(/C=c1\[nH]/c(=C/c2ccc(F)cc2)c(=O)[nH]c1=O)c1ccccc1,/,63.0,/
CCn1cc(CN(Cc2ccccc2)C(=S)Nc2cc(C)ccc2C)c2ccccc21,/,-27.3,/
NC(=O)c1oc2ccccc2c1NC(=O)CSc1ccccc1,/,-14.9,/
CCOC(=O)C(C)N1C(=O)S/C(=C/c2ccc(-c3ccccc3C(=O)O)o2)C1=O (centres undefined),/,-2.2,/
COc1ccccc1C(=O)Oc1c(CN2CCOCC2)cc(Cl)c2cccnc12,/,/,109.0*
O=C(Cn1c(-c2cccs2)cc2ccccc21)N1CCCCC1,/,-3.3,/
C[C@@H]1CN([C@H](C)CO)C(=O)Cc2cc(NC(=O)Nc3ccc4c(c3)OCO4)ccc2O[C@@H]1CN(C)Cc1ccc(Cl)c(Cl)c1,0.1,4.5,108.2*
Nc1ncnc(NCc2cccnc2)c1[N+](=O)[O-],0.2,-10.7,4.4
Cc1c2cnn(-c3ccccc3)c(=O)c2c(C)n1CC(=O)NC(C)C,/,3.2,/
CCCCCCCCC[C@@H](O)CC(=O)CCc1ccc(O)c(OC)c1,1.1,-2.9,91.8*
c1ccc2[nH]c(CSCCC3CCCCC3)nc2c1,/,-18.3,/
COC(=O)c1cccc(NC(=O)CN(c2ccc(F)cc2)S(C)(=O)=O)c1C,/,/,109.5*
CCOC(=O)c1cccc(NS(=O)(=O)c2cc(C(=O)OCC)n(C)c2)c1,/,2.6,/
COC(=O)/C=C/S(=O)(=O)c1ccc(NC(C)=O)cc1,-4.8,121.0*,125.5*
COc1ccc(NC(=O)Nc2ccc3c(c2)CC(=O)N([C@@H](C)CO)C[C@@H](C)[C@@H](CN(C)C(=O)NC2CCCCC2)O3)cc1,2.4,15.2,4.9
O=C(OC1(C#CCN2CCCCC2)CCCCC1)c1ccccc1,-6.4,19.3,116.6*
CC(C)=CCc1c(O)c(CC=C(C)C)c2c(c1O)C(=O)CC(c1ccc(O)cc1O)O2 (centres undefined),-1.9,37.8,116.4*
CC1(C)C=CC(=O)[C@@]2(C)C1CC(=O)[C@]1(C)C2CC[C@@]2(C)[C@H](c3ccoc3)OC(=O)C3OC321 (some centres undefined),/,10.2,31.5
COc1ccc(NC(=O)Nc2cccc3c2O[C@@H](CN(C)Cc2ccccc2)[C@@H](C)CN([C@@H](C)CO)C3=O)cc1,1.3,9.6,49.2
CCOC(=O)c1ccc(Nc2nnc(CSc3nc(C)cc(C)n3)s2)cc1,-0.2,5.5,24.3
SMILES,PD-1 reverse act,U2OS ROS induce,NOMO-1 viab
CC1CC(C)CN(S(=O)(=O)c2ccc(F)c(C(=O)Nc3cccc(F)c3)c2)C1 (centres undefined),/,5.4,/
CCOC(=S)SCc1cn2cccnc2n1,/,-6.4,/
CC(CNc1ccccc1)C(=Nc1ccccc1)Nc1ccccc1 (centres undefined),-28.3,0.3,118.9*
CN(C)CCCC[C@@H]1NC(=O)[C@H]2C[C@@H](C(=O)NCCCCCN)[C@@H](c3cccc(OCCO)c3)N2C1=O,/,72.5,/
COC(=O)c1c(NC(=O)C(C)Oc2ccccc2)sc2c1-c1ccccc1CC2 (centres undefined),/,7.3,/
C[C@H](CO)N1C[C@H](C)[C@H](CN(C)S(=O)(=O)c2ccc(F)cc2)Oc2ncc(-c3cccc(C(F)(F)F)c3)cc2C1=O,/,116.3*,/
N=c1n(CC(=O)c2ccco2)c2ccccc2n1Cc1ccccc1,1.0,8.2,36.6
COc1ccc2c(Sc3ccccc3)c(C(=O)NC3CCCC3)[nH]c2c1,/,-8.2,/

# Compound activity: PubChem, Broad Institute
